Measurements: PubChem BioAssay (NCATS)
Inconclusive results are not listed. Active and inactive are the calls of the source. The call rests on the fitted dose curve; in most records, active means well fitted cell-killing curve with a large enough effect; inconclusive means small, poorly fitted or top-dose-only effect, or effect the other way; inactive means flat fitted curve, though single readings scatter.

Legend:
Assay in all cases: Primary qHTS to identify gynecologic anti-cancer compounds using libraries of approved drugs and bioactive compounds (AID 1345084); further: nearly all actives have a fitted effect of over 55% in size
[1] = test system: C33A; conditions: Gynecologic cancer cell panel viability, ATPlite luminescence, 48 h; series mostly up to 57.5 µM
Summary of the method: (§1)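 Cell viability after 48 h drug treatment, ATPlite luminescence readout; five doses.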

[2] = test system: CAOV3; conditions: Gynecologic cancer cell panel viability, ATPlite luminescence, 48 h; series mostly up to 57.5 µM
Summary of the method: as §1

[3] = test system: CASKI; conditions: Gynecologic cancer cell panel viability, ATPlite luminescence, 48 h; series mostly up to 57.5 µM
Summary of the method: as §1

[4] = test system: Es-2; conditions: Gynecologic cancer cell panel viability, ATPlite luminescence, 48 h; series mostly up to 57.5 µM
Summary of the method: as §1

[5] = test system: HeLa; conditions: Gynecologic cancer cell panel viability, ATPlite luminescence, 48 h; series mostly up to 57.5 µM
Summary of the method: as §1

[6] = test system: Hek293T; conditions: Gynecologic cancer cell panel viability, ATPlite luminescence, 48 h, control line for the selectivity index; series mostly up to 57.5 µM
Summary of the method: as §1

[7] = test system: JEG-3; conditions: Gynecologic cancer cell panel viability, ATPlite luminescence, 48 h; series mostly up to 57.5 µM
Summary of the method: as §1

[8] = test system: OV90; conditions: Gynecologic cancer cell panel viability, ATPlite luminescence, 48 h; series mostly up to 57.5 µM
Summary of the method: as §1

[9] = test system: PA-1; conditions: Gynecologic cancer cell panel viability, ATPlite luminescence, 48 h; series mostly up to 57.5 µM
Summary of the method: as §1

[10] = test system: SKOV3; conditions: Gynecologic cancer cell panel viability, ATPlite luminescence, 48 h; series mostly up to 57.5 µM
Summary of the method: as §1

[11] = test system: Tov-21-G; conditions: Gynecologic cancer cell panel viability, ATPlite luminescence, 48 h; series mostly up to 57.5 µM
Summary of the method: as §1

[12] = test system: Tov112D; conditions: Gynecologic cancer cell panel viability, ATPlite luminescence, 48 h; series mostly up to 57.5 µM
Summary of the method: as §1

Measured: Potency

C=C1CCC[C@]2(C)CC[C@@](O)(C(=C)C(=O)O)C[C@@H]12
inactive: [1] | [2] | [3] | [4] | [5] | [6] | [7] | [8] | [9] | [10] | [11] | [12]

CN1CCCC1Cc1c[nH]c2ccc(CCS(=O)(=O)c3ccccc3)cc12 (centres undefined)
inactive: [1] | [2] | [3] | [4] | [5] | [6] | [7] | [8] | [9] | [10] | [11] | [12]

O=C(Nc1cc(-c2ccccc2)nn1-c1ccccc1)c1ccc([N+](=O)[O-])cc1
inactive: [1] | [2] | [3] | [4] | [5] | [6] | [7] | [8] | [9] | [10] | [11] | [12]

CC(=O)OC/C(=C/C(=O)O)CC[C@@H]1C(CO)=CC[C@@H]2C(C)(C)CCC[C@@]12C
inactive: [1] | [2] | [3] | [4] | [5] | [6] | [7] | [8] | [9] | [10] | [11] | [12]

COc1ccc(/C=C/C(=O)O[C@@H]2[C@@H](OC(C)=O)[C@@H](OC(C)=O)[C@H](O[C@H]3[C@@H]4C=CO[C@@H](O[C@@H]5O[C@H](CO)[C@@H](O)[C@H](O)[C@H]5O)[C@@H]4[C@@]4(CO)O[C@@H]34)O[C@H]2C)cc1
inactive: [1] | [2] | [3] | [4] | [5] | [6] | [7] | [8] | [9] | [10] | [11] | [12]

CCNC(=O)OC1CCN(c2nncc3cc(OC)c(OC)cc23)CC1
inactive: [1] | [2] | [3] | [4] | [5] | [6] | [7] | [8] | [9] | [10] | [11] | [12]

C[C@@]1(C(=O)O)CCC[C@@]2(C)C3=CC[C@H]4C[C@@]3(CC[C@H]12)CC4(O)CO (some centres undefined)
inactive: [1] | [2] | [3] | [4] | [5] | [6] | [7] | [8] | [9] | [10] | [11] | [12]
